In PubChem BioAssay (NCATS):
Inconclusive results are not listed. Calls of active or inactive are those of the source. The call rests on the fitted dose curve; in most records, active means well fitted curve in the direction sought with a large enough effect; inconclusive means small, poorly fitted or top-dose-only effect, or another doubt; inactive means no such curve, though single readings can be large; an effect the other way counts as inactive or inconclusive.

Assays:
CRL-7250 = normal cell line; assay: Cytotoxic Profiling of Annotated Libraries Using Quantitative High-Throughput Screening (AID 1296008); conditions: Five cell lines viability, CellTiter-Glo ATP luminescence, 48-72 h; max response: hits give low values; further: nearly all actives have a fitted effect of over 60% in size; on max response: on the % scale 0 is the no-effect control and ±100 the full control effect
Method in brief: (§1)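 Compounds were pin-transferred onto cells and incubated 48 or 72 hr at 37 degree Celsius, 95% humidity. CellTiter-Glo was added, plates sat 10 min at room temperature, then ATP-coupled luminescence was imaged as the viability read-out.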

HEK293 = assay: as above; conditions: Five cell lines viability, CellTiter-Glo ATP luminescence, 48-72 h; max response: hits give low values
Method in brief: as §1

HaCat [1] = assay: as above; conditions: Five cell lines viability, CellTiter-Glo ATP luminescence, 48-72 h; max response: hits give low values
Method in brief: as §1

KB-3-1 = assay: as above; conditions: Five cell lines viability, CellTiter-Glo ATP luminescence, 48-72 h; max response: hits give low values
Method in brief: as §1

NIH3T3 [2] = assay: as above; conditions: Five cell lines viability, CellTiter-Glo ATP luminescence, 48-72 h; max response: hits give low values
Method in brief: as §1

HACAT [3] = assay: qHTS assay to identify novel small-molecules to repurpose for Merkel cell carcinoma treatment (AID 1296009); conditions: MCC and control cell lines, CellTiter-Glo viability, 72 h; at 44.8 µM (top of the series) unless noted; further: nearly all actives have a fitted effect of over 60% in size
Method in brief: (§2)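 qHTS format: cells treated with library compounds in DMSO across 8 (NPC) or 11 (MIPE) concentrations. Readout after 72 hr at 37 degree celsius was CellTiter-Glo luminescence.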

NIH3T3 [4] = assay: as above; conditions: MCC and control cell lines, CellTiter-Glo viability, 72 h; at 44.8 µM (top of the series) unless noted
Method in brief: as §2

C33A = assay: Primary qHTS to identify gynecologic anti-cancer compounds using libraries of approved drugs and bioactive compounds (AID 1345084); conditions: Gynecologic cancer cell panel viability, ATPlite luminescence, 48 h; series mostly up to 57.5 µM; further: on the % scale 0 is the no-effect control and ±100 the full control effect; nearly all actives have a fitted effect of over 55% in size
Method in brief: (§3)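 48 h compound exposure at 37 C, 5% CO2; five-point qHTS. ATPlite luminescence readout of cell ATP.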

CAOV3 = assay: as above; conditions: Gynecologic cancer cell panel viability, ATPlite luminescence, 48 h; series mostly up to 57.5 µM
Method in brief: as §3

CASKI = assay: as above; conditions: Gynecologic cancer cell panel viability, ATPlite luminescence, 48 h; series mostly up to 57.5 µM
Method in brief: as §3

Es-2 = assay: as above; conditions: Gynecologic cancer cell panel viability, ATPlite luminescence, 48 h; series mostly up to 57.5 µM
Method in brief: as §3

HeLa = assay: as above; conditions: Gynecologic cancer cell panel viability, ATPlite luminescence, 48 h; series mostly up to 57.5 µM
Method in brief: as §3

Hek293T = assay: as above; conditions: Gynecologic cancer cell panel viability, ATPlite luminescence, 48 h, control line for the selectivity index; series mostly up to 57.5 µM
Method in brief: as §3

JEG-3 = assay: as above; conditions: Gynecologic cancer cell panel viability, ATPlite luminescence, 48 h; series mostly up to 57.5 µM
Method in brief: as §3

OV90 = assay: as above; conditions: Gynecologic cancer cell panel viability, ATPlite luminescence, 48 h; series mostly up to 57.5 µM
Method in brief: as §3

PA-1 = assay: as above; conditions: Gynecologic cancer cell panel viability, ATPlite luminescence, 48 h; series mostly up to 57.5 µM
Method in brief: as §3

CC(=O)/C=C/C1(O)C(C)(C)CC(O)CC1(C)O (stereo not given)
inactive: max response (CRL-7250) -6.38% | max response (HEK293) -4.83% | outcome (HaCat [1]) | outcome (KB-3-1) | outcome (NIH3T3 [2]) | outcome (HACAT [3]) | outcome (NIH3T3 [4]) | Potency (C33A) | Potency (CAOV3) | outcome (CASKI) | Potency (Es-2) | Potency (HeLa) | Potency (Hek293T) | Potency (JEG-3) | Potency (OV90) | Potency (PA-1)

O=C(O)Cc1cn([C@@H]2O[C@H](CO)[C@@H](O)[C@H](O)[C@H]2O[C@@H]2O[C@H](CO)[C@@H](O)[C@H](O)[C@H]2O)c2ccccc12
inactive: max response (CRL-7250) -3.23% | max response (HEK293) 2.13% | outcome (HaCat [1]) | max response (KB-3-1) 4.7% | outcome (NIH3T3 [2]) | outcome (HACAT [3]) inactive [at 17.4 µM] | outcome (NIH3T3 [4]) inactive [at 17.4 µM] | Potency (C33A) | Potency (CAOV3) | outcome (CASKI) | Potency (Es-2) | Potency (HeLa) | Potency (Hek293T) | Potency (JEG-3) | Potency (OV90) | Potency (PA-1)

OC[C@H]1O[C@@H](OCc2ccccc2)[C@H](O)[C@@H](O)[C@@H]1O
inactive: max response (CRL-7250) 0.468% | max response (HEK293) -5.26% | outcome (HaCat [1]) | max response (KB-3-1) 1.59% | outcome (NIH3T3 [2]) | outcome (HACAT [3]) | outcome (NIH3T3 [4]) | Potency (C33A) | Potency (CAOV3) | outcome (CASKI) | Potency (Es-2) | Potency (HeLa) | Potency (Hek293T) | Potency (JEG-3) | Potency (OV90) | Potency (PA-1)

COc1cccc(OC)c1-c1ccc(C[C@H](NC(=O)c2c(Cl)cccc2Cl)C(=O)O)cc1
inactive: max response (CRL-7250) 1.89% | max response (HEK293) -9.99% | outcome (HaCat [1]) | outcome (KB-3-1) | outcome (NIH3T3 [2]) | outcome (HACAT [3]) | outcome (NIH3T3 [4]) | Potency (C33A) | Potency (CAOV3) | outcome (CASKI) | Potency (Es-2) | Potency (HeLa) | Potency (Hek293T) | Potency (JEG-3) | Potency (OV90) | Potency (PA-1)

CC(=O)OCC(Cc1ccccc1)NC(=O)C(Cc1ccccc1)NC(=O)c1ccccc1 (stereo not given)
inactive: outcome (CRL-7250) | max response (HEK293) -2.31% | outcome (HaCat [1]) | max response (KB-3-1) -0.456% | outcome (NIH3T3 [2]) | outcome (HACAT [3]) inactive [at 17.4 µM] | outcome (NIH3T3 [4]) inactive [at 17.4 µM] | Potency (C33A) | Potency (CAOV3) | outcome (CASKI) | Potency (Es-2) | Potency (HeLa) | Potency (Hek293T) | Potency (JEG-3) | Potency (OV90) | Potency (PA-1)

CC1=C[C@@H]2[C@H]3[C@@H]4O[C@@](C)(CC[C@H]4O)[C@H]3CC(=O)[C@]23C(=O)N[C@@H](CC(C)C)[C@@H]3[C@@H]1C
inactive: outcome (CRL-7250) | max response (HEK293) 4.29% | outcome (HaCat [1]) | max response (KB-3-1) 9.19% | outcome (NIH3T3 [2]) | outcome (HACAT [3]) | outcome (NIH3T3 [4]) | Potency (C33A) | Potency (CAOV3) | outcome (CASKI) | Potency (Es-2) | Potency (HeLa) | Potency (Hek293T) | Potency (JEG-3) | Potency (OV90) | Potency (PA-1)

CC1=C(CO)C2(C)CCCC(C)(C)C2C(O)C1O (stereo not given)
inactive: max response (CRL-7250) -6.52% | max response (HEK293) -5.93% | outcome (HaCat [1]) | outcome (KB-3-1) | outcome (NIH3T3 [2]) | outcome (HACAT [3]) | outcome (NIH3T3 [4]) | Potency (C33A) | Potency (CAOV3) | outcome (CASKI) | Potency (Es-2) | Potency (HeLa) | Potency (Hek293T) | Potency (JEG-3) | Potency (OV90) | Potency (PA-1)

CC(O)/C=C/C1(O)C(C)C(O)C(O[C@@H]2O[C@H](CO)[C@@H](O)[C@H](O)[C@H]2O)CC1(C)C (stereo not given in full)
inactive: max response (CRL-7250) -7.69% | max response (HEK293) -15.2% | outcome (HaCat [1]) | max response (KB-3-1) 0.447% | outcome (NIH3T3 [2]) | outcome (HACAT [3]) inactive [at 17.4 µM] | outcome (NIH3T3 [4]) inactive [at 17.4 µM] | Potency (C33A) | Potency (CAOV3) | outcome (CASKI) | Potency (Es-2) | Potency (HeLa) | Potency (Hek293T) | Potency (JEG-3) | Potency (OV90) | Potency (PA-1)

CC[C@H](NC(=O)c1c(O)c(-c2ccccc2)nc2ccccc12)c1ccccc1
inactive: outcome (CRL-7250) | max response (HEK293) -9.53% | outcome (HaCat [1]) | max response (KB-3-1) -1.35% | outcome (NIH3T3 [2]) | outcome (HACAT [3]) | outcome (NIH3T3 [4]) | Potency (C33A) | Potency (CAOV3) | outcome (CASKI) | Potency (Es-2) | Potency (HeLa) | Potency (Hek293T) | Potency (JEG-3) | Potency (OV90) | Potency (PA-1)

CC1OC(OC2CCC3(C)C(CCC4(C)C3C=CC35OCC6(CCC(C)(C)CC63)CCC45C)C2(C)CO)C(OC2OC(CO)C(O)C(O)C2O)C(O)C1OC1OC(CO)C(O)C(O)C1O (stereo not given)
inactive: max response (CRL-7250) -0.103% | max response (HEK293) -1.62% | outcome (HaCat [1]) | outcome (KB-3-1) | outcome (NIH3T3 [2]) | outcome (HACAT [3]) inactive [at 9.27 µM] | outcome (NIH3T3 [4]) inactive [at 9.27 µM] | activity change, negative = cytotoxicity (C33A) 0.873% [at 11.6 µM] | activity change, negative = cytotoxicity (CAOV3) 14% [at 11.6 µM] | activity change, negative = cytotoxicity (CASKI) 3.54% [at 11.6 µM] | activity change, negative = cytotoxicity (Es-2) -0.667% [at 11.6 µM] | activity change, negative = cytotoxicity (HeLa) 5.87% [at 11.6 µM] | activity change, negative = cytotoxicity (Hek293T) 6.69% [at 11.6 µM] | activity change, negative = cytotoxicity (JEG-3) 8.45% [at 11.6 µM] | activity change, negative = cytotoxicity (OV90) -14.8% [at 11.6 µM] | activity change, negative = cytotoxicity (PA-1) 5.66% [at 11.6 µM]
